Assay results taken from the OligoGym collection.

Target: C17orf103
Experiment: pooled miR-30 sensor sort-seq; sequence = guide strand
Settings: shRNA
Further: reference of the scale not given here.

In order of falling sensor-assay potency score (higher = more potent):
1. TTGAGCCGGACAGTGAACTGGC  -0.109
2. TCATAGAGCAGGACGGCCCGGT  -0.156
3. TGTACCAGCAGGTGAGATGGGC  -0.507
4. TGGGACCTCGGTGTGCTGCAGG  -1.5
5. ACGTACTTCTGGATGTACCAGC  -1.62

Target: C17orf48
Experiment: as above
Settings: shRNA

In order of rising sensor-assay potency score (higher = more potent):
1. TTGAGGACTATTCAGTTCCGTA  -1.1
2. ATCTTCTAGAAACTTAGTGTTA  -1.09
3. TTCTTGTAATTCATAATTCTAT  -1
4. TATACTGTGCATTATATCCATC  -0.953
5. TACACTGCTCGTATTTTGGAGA  -0.905
6. ATCGATGATATCTCCAAGCTGA  -0.464
7. TATGTCTGTAGTATCGCCGCCT  -0.223
8. TTCAATAACTCCTTCTAGGTTG  -0.121
9. TGATCTTCTAGAAACTTAGTGT  0.0518
10. TATCTTCATACACTGCTCGTAT  0.128
11. TAGTGTTAAGTTTAGAGTGTGT  0.18
12. TTCAACATCATTTTGTCAGGAT  1.06

Target: C17orf64
Experiment: as above
Settings: shRNA

In order of falling sensor-assay potency score (higher = more potent):
1. TTTATTCCTAATTAAGACCTGA  0.154
2. ATCTTTCTTGACATGGTCCTGG  -0.00122
3. TTTCTTGACATGGTCCTGGGAT  -0.0819
4. TTGGGCAGACTGTCTTCCCGGT  -0.108
5. TTTTTGATAAGGACAATTCTTT  -0.341
6. TTGGTGTACTTGTAAAGTCGGC  -0.519
7. TTCATGCCGCTGATGTTGCTGT  -0.699
8. TGTACTTGTAAAGTCGGCGAAG  -0.717
9. TTGAGTTTTGGTTTTTGAGAAA  -0.844
10. TCTTTCTTGACATGGTCCTGGG  -0.903
11. TTCCTTTATCCTCTTCCTCTTG  -0.925
12. TTAAAGAATCTTTCTTGACATG  -1.34

Target: C17orf71
Experiment: as above
Settings: shRNA

In order of rising sensor-assay potency score (higher = more potent):
1. TATTGTGATATAGCACAGGCGG  -1.08
2. TTAGCTTCCAGTCTTTGCCAAC  -1.08
3. TTGTGTCTAAGTCTCCTTCATC  -0.792
4. TTGATGCTTCCAGAACTCGTGT  -0.713
5. TTGACTGGTAGGCACTGTGGGC  -0.647
6. TTTAAGTTTATCAGCATCCGAA  -0.269
7. TCATCTTCAGCTCTAGTCCTGA  -0.0647
8. TTCATCTTCAGCTCTAGTCCTG  0.0154
9. TTTGCCAACTGGACAATCCTTA  0.137
10. TTTCTTGCTTAGAACTAGCTCC  0.179
11. TTCCACAACACTTTTCTTCCAG  0.741
